# PMC5700166
# Residue numbers refer to the chain shown, from its start.
# How the values were obtained:
# Assay in all cases: protein-binding microarray (PBM); PBM: ~300 nM protein, 6 mM HEPES pH 7.8, 80 mM KCl, 0.5 mM EDTA, 0.5 mM EGTA, 6% glycerol, 35 ng/ul poly-dIdC, 1% milk, 1 h, room temperature; Ap Aiptasia and Nv Nematostella (sea anemones) / Co Capsaspora / Aq Amphimedon (sponge) / Dm Drosophila / Hu human; RHD is the Rel homology domain; high values mean tight binding
# Conditions in all cases: dsDNA, one strand shown
# [1] = target: T1, GST-Ap-NF-kB RHD (Exaiptasia pallida (Aiptasia), UniProt A0A913YAJ5 2-422)
# T1 sequence: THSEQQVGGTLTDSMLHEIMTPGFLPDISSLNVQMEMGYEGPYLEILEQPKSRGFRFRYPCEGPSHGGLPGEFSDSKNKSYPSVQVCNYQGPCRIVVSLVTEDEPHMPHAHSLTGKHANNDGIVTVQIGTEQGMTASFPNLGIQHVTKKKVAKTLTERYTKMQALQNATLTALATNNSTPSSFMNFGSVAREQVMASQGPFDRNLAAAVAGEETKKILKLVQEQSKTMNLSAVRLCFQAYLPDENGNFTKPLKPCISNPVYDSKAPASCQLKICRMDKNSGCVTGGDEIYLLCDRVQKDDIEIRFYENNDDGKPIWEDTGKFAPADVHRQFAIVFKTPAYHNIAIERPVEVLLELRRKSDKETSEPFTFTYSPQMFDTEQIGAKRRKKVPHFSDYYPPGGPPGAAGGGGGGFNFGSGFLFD
# [2] = target: T2, GST-Dm-Relish (Drosophila melanogaster, UniProt Q94527 99-473)
# T2 sequence: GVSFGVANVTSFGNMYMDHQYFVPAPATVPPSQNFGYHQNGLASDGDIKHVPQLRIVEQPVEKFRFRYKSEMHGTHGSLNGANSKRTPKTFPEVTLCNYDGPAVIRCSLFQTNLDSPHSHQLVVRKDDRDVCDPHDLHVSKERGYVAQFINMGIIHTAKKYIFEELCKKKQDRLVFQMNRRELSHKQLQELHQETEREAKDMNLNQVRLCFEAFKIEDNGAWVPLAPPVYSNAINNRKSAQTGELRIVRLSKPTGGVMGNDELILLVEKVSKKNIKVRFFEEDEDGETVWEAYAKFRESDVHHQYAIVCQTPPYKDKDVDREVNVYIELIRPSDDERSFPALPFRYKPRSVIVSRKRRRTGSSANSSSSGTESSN
# [3] = target: T3, GST-Nv-NF-kB (Ser allele) (Nematostella vectensis, UniProt A7UNT2 2-411)
# T3 sequence: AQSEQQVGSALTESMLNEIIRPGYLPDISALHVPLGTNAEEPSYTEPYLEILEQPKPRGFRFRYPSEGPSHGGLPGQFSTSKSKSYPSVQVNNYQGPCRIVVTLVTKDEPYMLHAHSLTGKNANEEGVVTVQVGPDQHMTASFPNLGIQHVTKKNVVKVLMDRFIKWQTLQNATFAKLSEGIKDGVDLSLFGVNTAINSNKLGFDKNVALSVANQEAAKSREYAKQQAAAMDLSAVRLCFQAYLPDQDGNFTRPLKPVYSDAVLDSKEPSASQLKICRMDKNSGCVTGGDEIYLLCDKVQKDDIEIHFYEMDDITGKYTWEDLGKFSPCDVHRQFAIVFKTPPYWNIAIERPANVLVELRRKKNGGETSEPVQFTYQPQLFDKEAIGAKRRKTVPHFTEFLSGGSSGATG
# [4] = target: T4, GST-Co-NF-kB (Capsaspora owczarzaki, UniProt F1ARL5 200-546)
# T4 sequence: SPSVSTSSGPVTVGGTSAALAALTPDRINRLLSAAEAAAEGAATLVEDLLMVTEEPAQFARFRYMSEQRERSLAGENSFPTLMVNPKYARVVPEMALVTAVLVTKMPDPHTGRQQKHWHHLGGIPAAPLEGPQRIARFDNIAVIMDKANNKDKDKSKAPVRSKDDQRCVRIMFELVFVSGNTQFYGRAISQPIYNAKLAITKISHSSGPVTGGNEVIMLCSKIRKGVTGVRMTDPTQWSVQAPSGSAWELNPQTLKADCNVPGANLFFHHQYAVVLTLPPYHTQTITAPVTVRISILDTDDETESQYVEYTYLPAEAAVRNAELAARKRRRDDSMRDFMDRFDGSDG
# [5] = target: T5, GST-Nv-NF-kB (Cys allele) (Nematostella vectensis, UniProt E5G601 2-411)
# T5 sequence: T3 sequence with R21Q, S66C, N207S, Q215E, A217V, K225E, E268A, E399D
sequence,measurement,setting,value
CCGATTAACATCACCCGCGCTCATGATGTTAATCGGGTCTTGATTCGCTTGACGCTGCTG,binding signal,[1],1.32 z-score
same,binding signal,[2],1.06 z-score
CCGATTAACATCACCCACCGATTTGATGTTAATCGGGTCTTGATTCGCTTGACGCTGCTG,binding signal,[1],1.07 z-score
CCGATTAACATCACACTGTTCAGTGATGTTAATCGGGTCTTGATTCGCTTGACGCTGCTG,binding signal,[3],1.06 z-score
CCGATTAACATCATGGGGTGTGCTGATGTTAATCGGGTCTTGATTCGCTTGACGCTGCTG,binding signal,[1],1.12 z-score
same,binding signal,[4],1.28 z-score
CCGATTAACATCACCCGGCGCAGTGATGTTAATCGGGTCTTGATTCGCTTGACGCTGCTG,binding signal,[1],1.17 z-score
same,binding signal,[4],2.3 z-score
CCGATTAACATCAATCAGCGGGGTGATGTTAATCGGGTCTTGATTCGCTTGACGCTGCTG,binding signal,[1],1.21 z-score
same,binding signal,[4],2.43 z-score
CCGATTAACATCACCCCCCCCCCTGATGTTAATCGGGTCTTGATTCGCTTGACGCTGCTG,binding signal,[1],5.35 z-score
same,binding signal,[4],7.37 z-score
same,binding signal,[2],4.97 z-score
CCGATTAACATCACTACCCCGGATGATGTTAATCGGGTCTTGATTCGCTTGACGCTGCTG,binding signal,[1],1.88 z-score
same,binding signal,[4],3.19 z-score
CCGATTAACATCAGCATTCCCAATGATGTTAATCGGGTCTTGATTCGCTTGACGCTGCTG,binding signal,[5],1.29 z-score
same,binding signal,[4],1.08 z-score
CCGATTAACATCAGCTTGGGAAATGATGTTAATCGGGTCTTGATTCGCTTGACGCTGCTG,binding signal,[5],1.84 z-score
same,binding signal,[4],2.33 z-score
CCGATTAACATCAGGTAATATATTGATGTTAATCGGGTCTTGATTCGCTTGACGCTGCTG,binding signal,[3],2.14 z-score
CCGATTAACATCACCCCATCTCGTGATGTTAATCGGGTCTTGATTCGCTTGACGCTGCTG,binding signal,[1],1.2 z-score
same,binding signal,[4],2.11 z-score
same,binding signal,[2],1.42 z-score
CCGATTAACATCAATTAGGTGGGTGATGTTAATCGGGTCTTGATTCGCTTGACGCTGCTG,binding signal,[1],1.19 z-score
same,binding signal,[4],1.13 z-score
CCGATTAACATCACGGTGTGGGTTGATGTTAATCGGGTCTTGATTCGCTTGACGCTGCTG,binding signal,[4],1.37 z-score
CCGATTAACATCACACCCGCAACTGATGTTAATCGGGTCTTGATTCGCTTGACGCTGCTG,binding signal,[4],1.54 z-score
CCGATTAACATCACAATAACGGGTGATGTTAATCGGGTCTTGATTCGCTTGACGCTGCTG,binding signal,[4],1.26 z-score
same,binding signal,[2],1.63 z-score
CCGATTAACATCACAACGGAATGTGATGTTAATCGGGTCTTGATTCGCTTGACGCTGCTG,binding signal,[2],1.37 z-score
CCGATTAACATCAAGTGAATTCCTGATGTTAATCGGGTCTTGATTCGCTTGACGCTGCTG,binding signal,[2],3.49 z-score
CCGATTAACATCACCCGCTTTATTGATGTTAATCGGGTCTTGATTCGCTTGACGCTGCTG,binding signal,[4],1.23 z-score
CCGATTAACATCAGGGAGCGGTTTGATGTTAATCGGGTCTTGATTCGCTTGACGCTGCTG,binding signal,[4],1.07 z-score
CCGATTAACATCAGGGTGTAGTTTGATGTTAATCGGGTCTTGATTCGCTTGACGCTGCTG,binding signal,[4],1.14 z-score
same,binding signal,[2],1.07 z-score
CCGATTAACATCAATGTCGGTGGTGATGTTAATCGGGTCTTGATTCGCTTGACGCTGCTG,binding signal,[4],1.2 z-score
CCGATTAACATCACTTAGTACGGTGATGTTAATCGGGTCTTGATTCGCTTGACGCTGCTG,binding signal,[2],1.1 z-score
CCGATTAACATCAGGAAAAAAACTGATGTTAATCGGGTCTTGATTCGCTTGACGCTGCTG,binding signal,[4],1.06 z-score
same,binding signal,[2],1.23 z-score
CCGATTAACATCAAGAGAGAAAGTGATGTTAATCGGGTCTTGATTCGCTTGACGCTGCTG,binding signal,[4],1.16 z-score
CCGATTAACATCAGGCCTTTCCATGATGTTAATCGGGTCTTGATTCGCTTGACGCTGCTG,binding signal,[2],1.71 z-score
CCGATTAACATCAGTAATTTACATGATGTTAATCGGGTCTTGATTCGCTTGACGCTGCTG,binding signal,[2],6.73 z-score
CCGATTAACATCACCCTACAAGTTGATGTTAATCGGGTCTTGATTCGCTTGACGCTGCTG,binding signal,[4],3.08 z-score
CCGATTAACATCAGCCATATTTGTGATGTTAATCGGGTCTTGATTCGCTTGACGCTGCTG,binding signal,[4],1.13 z-score
CCGATTAACATCAGAATTTCCTATGATGTTAATCGGGTCTTGATTCGCTTGACGCTGCTG,binding signal,[2],1.23 z-score
CCGATTAACATCACCCACGACGATGATGTTAATCGGGTCTTGATTCGCTTGACGCTGCTG,binding signal,[4],1.01 z-score
same,binding signal,[2],1.04 z-score
CCGATTAACATCACAAAAAATTTTGATGTTAATCGGGTCTTGATTCGCTTGACGCTGCTG,binding signal,[2],2.12 z-score
CCGATTAACATCACCGCAGCATGTGATGTTAATCGGGTCTTGATTCGCTTGACGCTGCTG,binding signal,[2],1.18 z-score
CCGATTAACATCACCTTCTTTACTGATGTTAATCGGGTCTTGATTCGCTTGACGCTGCTG,binding signal,[4],1.57 z-score
CCGATTAACATCACCGAATTTGGTGATGTTAATCGGGTCTTGATTCGCTTGACGCTGCTG,binding signal,[2],1.44 z-score
CCGATTAACATCACGTGTTTTCCTGATGTTAATCGGGTCTTGATTCGCTTGACGCTGCTG,binding signal,[2],1.04 z-score
CCGATTAACATCACAATACACGCTGATGTTAATCGGGTCTTGATTCGCTTGACGCTGCTG,binding signal,[2],1.05 z-score
CCGATTAACATCAATTTTTGCCCTGATGTTAATCGGGTCTTGATTCGCTTGACGCTGCTG,binding signal,[4],1.72 z-score
CCGATTAACATCAGTGGTTACCATGATGTTAATCGGGTCTTGATTCGCTTGACGCTGCTG,binding signal,[2],2.13 z-score
CCGATTAACATCACCCACGAGGGTGATGTTAATCGGGTCTTGATTCGCTTGACGCTGCTG,binding signal,[4],1.35 z-score
same,binding signal,[2],1.29 z-score
CCGATTAACATCACAAATTTTCCTGATGTTAATCGGGTCTTGATTCGCTTGACGCTGCTG,binding signal,[4],1.2 z-score
same,binding signal,[2],2.01 z-score
CCGATTAACATCAGATACCAGGGTGATGTTAATCGGGTCTTGATTCGCTTGACGCTGCTG,binding signal,[4],1.09 z-score
CCGATTAACATCAGGAAAACACATGATGTTAATCGGGTCTTGATTCGCTTGACGCTGCTG,binding signal,[2],2.56 z-score
CCGATTAACATCACCCAAAGTTTTGATGTTAATCGGGTCTTGATTCGCTTGACGCTGCTG,binding signal,[4],1.24 z-score
CCGATTAACATCAAGTATTTTCCTGATGTTAATCGGGTCTTGATTCGCTTGACGCTGCTG,binding signal,[2],1.84 z-score
CCGATTAACATCAGGTCACCCCATGATGTTAATCGGGTCTTGATTCGCTTGACGCTGCTG,binding signal,[4],2.51 z-score
CCGATTAACATCAGTAGGTGAAGTGATGTTAATCGGGTCTTGATTCGCTTGACGCTGCTG,binding signal,[4],1.02 z-score
CCGATTAACATCATACCTCCCGTTGATGTTAATCGGGTCTTGATTCGCTTGACGCTGCTG,binding signal,[4],1.01 z-score
CCGATTAACATCACCCATTTCCGTGATGTTAATCGGGTCTTGATTCGCTTGACGCTGCTG,binding signal,[4],1.41 z-score
same,binding signal,[2],1.34 z-score
CCGATTAACATCAGGAAAAAACATGATGTTAATCGGGTCTTGATTCGCTTGACGCTGCTG,binding signal,[2],2.35 z-score
CCGATTAACATCAGGAAAGAACATGATGTTAATCGGGTCTTGATTCGCTTGACGCTGCTG,binding signal,[2],3.57 z-score
CCGATTAACATCACGAAAAATCCTGATGTTAATCGGGTCTTGATTCGCTTGACGCTGCTG,binding signal,[2],1.48 z-score
CCGATTAACATCAAGGGTGGAAATGATGTTAATCGGGTCTTGATTCGCTTGACGCTGCTG,binding signal,[4],1.66 z-score
